Our source for the growth inhibition, inhibition and outcome values is PubChem BioAssay.

A number with no mark means an inactive call. For some assays here: Potency and affinity values are given separately. The source made the active and inactive calls. Unless noted, the rule behind the calls is not given here.

Experiment [1] in a line: antimalarial activity against Dd2 strain (AID 2302;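 active = growth inhibition above 50% at the single 2 µM test dose, taken to imply half-maximal potency below 2 µM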;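 note: 0% = DMSO untreated growth and 100% = chloroquine plus artemisinin killed control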). The conditions noted are these: P. falciparum Dd2 in RBCs, LDH growth readout, 72 h; at 2 µM; hits give high values.
A short description of experiment [2]: HepG2 cytotoxicity, primary screen, cytotoxicity control for P. falciparum antimalarial project, cell-based, ATP luminescence (AID 2303;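 active = inhibition above 50%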;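 note: 0% = DMSO wells and 100% = digitonin-killed cells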). The conditions noted are these: HepG2 viability, 24-48 h, at 10 µM, hits give high values.
In experiment [3] the target is L-lactate dehydrogenase (Plasmodium falciparum (isolate CDC / Honduras)) (UniProt Q27743). Nature of the experiment: PfLDH activity inhibition – cell lysate, 3D7 strain, counter-screen for P. falciparum growth inhibition project (AID 2304).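 Note: 0% = vehicle and 100% = reference inhibitor.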 The conditions noted are these: P. falciparum 3D7 crude extract, LDH APAD/NBT absorbance; at 2 µM; hits give high values. (In general: The purpose of a counterscreen is to sort out artefacts and off-target activity.)

The nature of experiment [4]: inhibition of 3D7 malaria parasite growth – strain 3D7 (AID 2306).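 Note: 0% = DMSO wells and 100% = chloroquine plus artemisinin control wells.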 The conditions noted are these: P. falciparum 3D7 erythrocytic growth, LDH absorbance, 72 h; at 2 µM; hits give high values.
The target of experiment [5] is Calcium-dependent protein kinase 1 (Plasmodium falciparum (isolate 3D7)) (UniProt P62344). Nature of the experiment: PfCDPK1 kinase inhibitors, biochemical, TCAMS library (AID 1159585; cut-off not given, nearly all actives have IC50 up to about 0.98 µM;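 note: inhibitors leave more ATP so luminescence rises with inhibition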). The conditions noted are these: recombinant PfCDPK1, Kinase-Glo ATP depletion luminescence. For orientation: In Kinase-Glo more light means more ATP remaining.
In experiment [6] the target is Plasmodium falciparum protein kinase 6 (PK6, PF3D7_1337100) (UniProt Q8IDW1). Nature of the experiment: PfPK6 kinase inhibitors, biochemical, TCAMS library (AID 1159586). The conditions noted are these: recombinant PfPK6, Kinase-Glo ATP depletion luminescence.
Experiment [7] concerns the target Protein kinase 7 (PK7), Plasmodium falciparum 3D7 (PF3D7_0213400) (UniProt Q7YTF7). The experiment is described as follows: inhibition of Plasmodium PK7 catalytic activity – biochemical, TCAMS antimalarial set, Kinase-Glo luminescence (AID 1159587). The conditions noted are these: recombinant PfPK7, Kinase-Glo ATP depletion luminescence.
In experiment [8] the target is Calcium-dependent protein kinase 4 (Plasmodium falciparum (isolate 3D7)) (UniProt Q8IBS5). Nature of the experiment: PfCDPK4 kinase inhibitors, biochemical, TCAMS library (AID 1159588; cut-off not given, nearly all actives have IC50 up to about 0.91 µM). The conditions noted are these: recombinant PfCDPK4, Kinase-Glo ATP depletion luminescence.

The term inhibition denotes the change of the read-out against control, counted positive when it falls.

Calcium-dependent protein kinase 1 (Plasmodium falciparum (isolate 3D7)), sequence (P62344 whole entry, looked up): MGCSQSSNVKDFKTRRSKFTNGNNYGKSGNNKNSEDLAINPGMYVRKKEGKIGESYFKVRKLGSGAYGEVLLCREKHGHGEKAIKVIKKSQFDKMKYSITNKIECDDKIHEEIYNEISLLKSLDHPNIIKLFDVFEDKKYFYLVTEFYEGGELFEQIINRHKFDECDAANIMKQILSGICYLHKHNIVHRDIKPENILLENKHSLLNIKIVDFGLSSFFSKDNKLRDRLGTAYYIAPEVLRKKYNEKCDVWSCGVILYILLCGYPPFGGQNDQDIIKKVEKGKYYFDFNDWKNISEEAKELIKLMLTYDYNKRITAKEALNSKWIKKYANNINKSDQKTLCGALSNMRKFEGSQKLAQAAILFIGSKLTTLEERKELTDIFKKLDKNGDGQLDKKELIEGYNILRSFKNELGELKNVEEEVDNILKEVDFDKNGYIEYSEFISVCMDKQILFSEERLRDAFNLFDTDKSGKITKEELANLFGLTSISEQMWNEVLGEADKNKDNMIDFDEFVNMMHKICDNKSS
Protein kinase 7 (PK7), Plasmodium falciparum 3D7 (PF3D7_0213400), sequence (Q7YTF7 1-343): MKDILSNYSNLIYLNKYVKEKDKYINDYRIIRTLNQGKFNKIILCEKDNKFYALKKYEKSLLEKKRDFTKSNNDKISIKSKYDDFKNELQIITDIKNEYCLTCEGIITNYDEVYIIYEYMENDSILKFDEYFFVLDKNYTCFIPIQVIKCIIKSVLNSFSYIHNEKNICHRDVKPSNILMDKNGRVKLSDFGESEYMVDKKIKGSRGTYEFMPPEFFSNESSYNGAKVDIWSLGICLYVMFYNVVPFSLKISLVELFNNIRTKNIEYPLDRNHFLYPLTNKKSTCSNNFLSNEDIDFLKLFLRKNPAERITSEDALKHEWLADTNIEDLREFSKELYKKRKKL
Plasmodium falciparum protein kinase 6 (PK6, PF3D7_1337100), sequence (Q8IDW1 1-305): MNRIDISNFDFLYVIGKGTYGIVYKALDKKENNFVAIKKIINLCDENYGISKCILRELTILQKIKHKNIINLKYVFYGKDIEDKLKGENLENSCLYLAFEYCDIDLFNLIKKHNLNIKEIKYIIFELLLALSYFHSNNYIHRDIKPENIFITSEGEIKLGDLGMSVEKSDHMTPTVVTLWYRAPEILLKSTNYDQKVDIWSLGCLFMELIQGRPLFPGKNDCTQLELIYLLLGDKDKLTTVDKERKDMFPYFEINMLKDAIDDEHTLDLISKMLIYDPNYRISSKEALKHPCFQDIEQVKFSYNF
L-lactate dehydrogenase (Plasmodium falciparum (isolate CDC / Honduras)), sequence (Q27743 whole entry, looked up): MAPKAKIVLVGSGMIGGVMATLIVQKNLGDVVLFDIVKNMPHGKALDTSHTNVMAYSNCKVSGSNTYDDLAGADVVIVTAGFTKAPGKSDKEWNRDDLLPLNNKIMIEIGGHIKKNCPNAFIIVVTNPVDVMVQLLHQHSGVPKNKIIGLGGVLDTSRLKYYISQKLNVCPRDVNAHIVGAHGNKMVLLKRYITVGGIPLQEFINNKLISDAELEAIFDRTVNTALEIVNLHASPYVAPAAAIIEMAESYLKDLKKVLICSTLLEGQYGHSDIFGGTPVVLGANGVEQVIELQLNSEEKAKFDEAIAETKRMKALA
Calcium-dependent protein kinase 4 (Plasmodium falciparum (isolate 3D7)), sequence (Q8IBS5 whole entry, looked up): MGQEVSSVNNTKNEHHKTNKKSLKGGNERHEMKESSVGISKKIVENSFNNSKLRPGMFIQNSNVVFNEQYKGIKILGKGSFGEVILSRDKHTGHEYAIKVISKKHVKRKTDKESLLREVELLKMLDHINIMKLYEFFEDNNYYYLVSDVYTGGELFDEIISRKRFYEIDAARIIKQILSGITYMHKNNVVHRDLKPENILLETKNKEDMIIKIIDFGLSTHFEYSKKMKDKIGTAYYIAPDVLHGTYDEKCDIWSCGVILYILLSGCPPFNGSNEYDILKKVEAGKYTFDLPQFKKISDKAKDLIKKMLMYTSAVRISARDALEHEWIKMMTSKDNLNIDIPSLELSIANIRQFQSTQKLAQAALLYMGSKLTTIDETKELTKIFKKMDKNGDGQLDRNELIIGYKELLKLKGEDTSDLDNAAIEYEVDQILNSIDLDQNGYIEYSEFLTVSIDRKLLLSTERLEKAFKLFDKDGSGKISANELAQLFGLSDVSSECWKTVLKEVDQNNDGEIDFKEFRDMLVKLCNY

On to `CC(C)CNCc1ccc(-c2cccc(CN(C(=O)CCC3CCCC3)C3CCN(Cc4ccccc4)CC3)c2)cc1`, for which the growth inhibition was 92% (active) in experiment [1] and 101% (active) in experiment [4]. Besides, the inhibition in experiment [2] is 62% (active); in experiment [3], -7%. Also, the outcome in experiment [5], in experiment [6], in experiment [7] and in experiment [8] was inactive.
Consider `CCCCc1ccc2[nH]cc(C3=CCN(C)CC3)c2c1Br`, for which the growth inhibition in experiment [1] and in experiment [4] was 94% (active) in each case. The inhibition in experiment [2] was 37%; in experiment [3] it was -5%. Moreover, the outcome in experiment [5], in experiment [6], in experiment [7] and in experiment [8] was inactive.
`Cc1[nH]c2ccc(O)cc2c1C1CCN(CC2CCC(NC(=O)/C=C/c3ccc(Cl)c(Cl)c3)CC2)CC1` (configuration not stated): the growth inhibition in experiment [1] is 95% (active); in experiment [4], 102% (active). In addition, the results for the inhibition in experiment [2] and in experiment [3] were 19% and 3%, respectively. Further, the result in experiment [5], in experiment [6], in experiment [7] and in experiment [8] was inactive.
With `CC(=O)C1(c2ccccc2)CCN(CCC2(c3ccc(Cl)c(Cl)c3)CN(C(=O)CC(C)C)CCO2)CC1` (configuration not stated), the values for the growth inhibition in experiment [1] and in experiment [4] were 94% (active) and 92% (active), respectively. Further, the inhibition was 7% in experiment [2] and 0% in experiment [3]. Further, the outcome in experiment [5], in experiment [6], in experiment [7] and in experiment [8] was inactive.
With `O=C(CCCCCc1ccccc1)NC1CCC(CN2CCC(c3c[nH]c4ccccc34)CC2)CC1` (configuration not stated), the figures for the growth inhibition in experiment [1] and in experiment [4] were 5% and 86% (active), respectively. Moreover, the results for the inhibition in experiment [2] and in experiment [3] were 34% and -3%, respectively. In addition, the outcome in experiment [5], in experiment [6], in experiment [7] and in experiment [8] was inactive.
For the compound `CN(C)c1cccc(NC(=O)N[C@H]2N=C(c3ccccc3)c3ccccc3N(CC(=O)N3CCCC3)C2=O)c1`, the growth inhibition in experiment [1] and in experiment [4] was 98% (active) each time. The inhibition was -5% in experiment [2] and -4% in experiment [3]. For the same compound, the result in experiment [5], in experiment [6], in experiment [7] and in experiment [8] was inactive.
For `Cc1[nH]c2ccccc2c1C1=CCN(CCN2CCOc3c(Br)cccc3C2=O)CC1`, the growth inhibition in experiment [1] was 76% (active); in experiment [4] it was 97% (active). The inhibition was 15% in experiment [2] and -3% in experiment [3]. In addition, the outcome in experiment [5], in experiment [6], in experiment [7] and in experiment [8] was inactive.
Take `Cc1cc(O)cc2c(C3CCN(CC4CCN(C(=O)/C=C/c5ccc(Cl)c(Cl)c5)CC4)CC3)c[nH]c12`: the results for the growth inhibition in experiment [1] and in experiment [4] were 100% (active) and 101% (active), respectively. Moreover, the inhibition was 33% in experiment [2] and 3% in experiment [3]. Further, the outcome in experiment [5], in experiment [6], in experiment [7] and in experiment [8] was inactive.
Consider `CCCCNC(c1ccc(Cl)cc1)C(O)c1ccc(Cl)cc1` (configuration not stated), for which the growth inhibition is 98% (active) in experiment [1] and 99% (active) in experiment [4]. For the same compound, the inhibition in experiment [2] was 13%; in experiment [3], 4%. The result in experiment [5], in experiment [6], in experiment [7] and in experiment [8] was inactive.
Regarding `Cc1ccc2c(C3=CCN(CCCCC4(C)C(=O)Nc5c(F)cccc54)CC3)c(C)[nH]c2c1` (configuration not stated), the growth inhibition in experiment [1] is 89% (active); in experiment [4], 95% (active). For the same compound, the results for the inhibition in experiment [2] and in experiment [3] were 5% and -4%, respectively. In addition, the result in experiment [5], in experiment [6], in experiment [7] and in experiment [8] was inactive.
`COC(=O)c1ccc(CC(C)NCC(O)c2ccc(Cl)c(Cl)c2)cc1` (configuration not stated): the results for the growth inhibition in experiment [1] and in experiment [4] were 33% and 87% (active), respectively. Besides, the inhibition is -1% in experiment [2] and 0% in experiment [3]. For the same compound, the result in experiment [5], in experiment [6], in experiment [7] and in experiment [8] was inactive.
As for `COC(=O)c1ccc(CC(C)NCC(O)c2cccc(Oc3cccc(C(F)(F)F)c3)c2)cc1` (configuration not stated), the growth inhibition is 73% (active) in experiment [1] and 91% (active) in experiment [4]. In addition, the inhibition in experiment [2] is 19%; in experiment [3] it was 2%. For the same compound, the result in experiment [5], in experiment [6], in experiment [7] and in experiment [8] was inactive.
As to `CC(Cc1ccc(CSC(C)C)cc1)NCC(O)c1cccc(Cl)c1` (configuration not stated), the growth inhibition in experiment [1] and in experiment [4] was 98% (active) each time. Further, the inhibition in experiment [2] was 11%; in experiment [3], -8%. Further, the outcome in experiment [5], in experiment [6], in experiment [7] and in experiment [8] was inactive.
Regarding `Cc1nc(C)c(-c2ccc(Oc3ccc(OC(F)(F)F)cc3)cc2)c(OC(=O)N(CCNC(C)C)C(C)C)c1Br`, the figures for the growth inhibition in experiment [1] and in experiment [4] were 97% (active) and 98% (active), respectively. The inhibition is 35% in experiment [2] and -2% in experiment [3]. The result in experiment [5], in experiment [6], in experiment [7] and in experiment [8] was inactive.
Regarding `CC(=O)C1(c2ccccc2)CCN(CCC2(c3ccc(Cl)c(Cl)c3)CN(C(=O)Nc3cccc(C(F)(F)F)c3)CCO2)CC1` (configuration not stated), the figures for the growth inhibition in experiment [1] and in experiment [4] were 66% (active) and 95% (active), respectively. Moreover, the inhibition is 24% in experiment [2] and 8% in experiment [3]. Further, the result in experiment [5], in experiment [6], in experiment [7] and in experiment [8] was inactive.
Consider `CCCN(CCC)CCOC(=O)C(OCC)(c1ccccc1)c1ccccc1`, for which the results for the growth inhibition in experiment [1] and in experiment [4] were 0% and 97% (active), respectively. The values for the inhibition in experiment [2] and in experiment [3] were -2% and 0%, respectively. Moreover, the result in experiment [5], in experiment [6], in experiment [7] and in experiment [8] was inactive.
Turning to `CC(Cc1ccc(SCCSc2ccccc2)cc1)NCC(O)c1cccc(Cl)c1` (configuration not stated), the growth inhibition in experiment [1] is 96% (active); in experiment [4] it was 98% (active). Moreover, the results for the inhibition in experiment [2] and in experiment [3] were 4% and -7%, respectively. Besides, the result in experiment [5], in experiment [6], in experiment [7] and in experiment [8] was inactive.
Regarding `COc1cccc(C=CC(=O)NC2CCC(CN3CCC(c4c[nH]c5ccccc45)CC3)CC2)c1OC` (configuration not stated), the growth inhibition in experiment [1] was 40%; in experiment [4], 102% (active). The inhibition in experiment [2] is 37%; in experiment [3], -1%. In addition, the result in experiment [5], in experiment [6], in experiment [7] and in experiment [8] was inactive.
`O=[N+]([O-])c1ccc(Oc2c(Cl)cc(S(=O)(=O)NC3CCC(CN4CCC(c5c[nH]c6ccccc56)CC4)CC3)cc2Cl)c(Cl)c1` (configuration not stated): the growth inhibition was 64% (active) in experiment [1] and 100% (active) in experiment [4]. Besides, the values for the inhibition in experiment [2] and in experiment [3] were 30% and -4%, respectively. For the same compound, the result in experiment [5], in experiment [6], in experiment [7] and in experiment [8] was inactive.
